From PubChem BioAssay (Tox21)
“And” between values parts separate entries of the source, which are not always exact repeats. Equal values may be shown once. Results filed as inconclusive are left out. More than one record can exist for a structure, and the calls need not agree. The source made the active and inactive calls. Unless noted, calls come from the whole dose curve; as a rule, active = well fitted curve in the direction sought with a large enough effect in the repeat runs; inconclusive = weak or mixed curves; inactive = no such curve, though single readings can be large; an effect the other way counts as inactive or inconclusive.

Columns and labels:
[1] = biological target: Retinoic acid receptor RXR-alpha (Homo sapiens) (UniProt P19793); experiment: qHTS assay to identify small molecule agonists of the RXR signaling pathway (AID 1159527; calls by dose curve; note: nearly all actives have a fitted effect of over 35% in size; note: potency is the fitted concentration of half-maximal effect)
Sequence of Retinoic acid receptor RXR-alpha (Homo sapiens) (P19793 whole entry, looked up): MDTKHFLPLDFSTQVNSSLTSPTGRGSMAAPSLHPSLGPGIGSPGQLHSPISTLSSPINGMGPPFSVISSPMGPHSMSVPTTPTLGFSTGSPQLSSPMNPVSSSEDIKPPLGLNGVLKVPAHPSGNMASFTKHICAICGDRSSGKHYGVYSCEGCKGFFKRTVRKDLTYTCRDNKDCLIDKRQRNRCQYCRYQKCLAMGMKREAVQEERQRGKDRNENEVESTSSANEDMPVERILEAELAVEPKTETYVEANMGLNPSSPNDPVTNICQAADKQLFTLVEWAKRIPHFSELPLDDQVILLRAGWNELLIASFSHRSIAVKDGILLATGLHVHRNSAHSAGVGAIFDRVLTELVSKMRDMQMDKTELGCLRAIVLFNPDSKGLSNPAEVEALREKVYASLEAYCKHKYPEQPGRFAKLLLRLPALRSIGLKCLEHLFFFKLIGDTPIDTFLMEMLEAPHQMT
Method in brief: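 Compounds in DMSO were added to RXR-alpha-UAS-bla HEK 293T cells kept in 2% charcoal-stripped serum, and incubated 16 hr at 37 C with 5% CO2. Reporter signal came from a 2 hr B/G FRET substrate step.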

[2] = qHTS assay to identify small molecule agonists of the RXR signaling pathway - cell viability counter screen (AID 1159529);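 note: HEK 293T cells carrying an RXR-alpha UAS beta-lactamase reporter; series mostly up to about 77 µM; nearly all actives have a fitted effect of over 50% in size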
Method in brief: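 Counter screen: CellTiter-Glo luminescence. Cells: RXR-alpha-UAS-bla HEK 293T. Medium: 2% charcoal-stripped FBS. Treatment: 16 h, 37 C. Reagent incubation: 30 min, RT.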

[3] = qHTS assay to identify small molecule antagonists of the retinoid acid receptor (RAR) signaling pathway - cell viability counter screen (AID 1159551); note: nearly all actives have a fitted effect of over 35% in size
Method in brief: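 Seed C3RL4 cells; next day add compound, then retinol to 1 uM final; incubate 6 h at 37 C; add CellTiter-Glo; read luminescence after 30 min at RT.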

[4] = qHTS assay to identify small molecule antagonists of the estrogen related receptor (ERR) signaling pathway from Tox21 library - cell viability counter screen (AID 1224834); note: nearly all actives have a fitted effect of over 30% in size
Method in brief: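 CellTiter-Fluor fluorescence measured; ERR cells; 17.5 h compound incubation at 37 C; 30 min reagent step.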

[5] = biological target: Luciferin 4-monooxygenase (Photinus pyralis) (UniProt P08659); experiment: qHTS assay to identify small molecule inhibitors of firefly luciferase (AID 1224835); note: nearly all actives have a fitted effect of over 25% in size; note: potency is the fitted concentration of half-maximal effect
Sequence of Luciferin 4-monooxygenase (Photinus pyralis) (P08659 whole entry, looked up): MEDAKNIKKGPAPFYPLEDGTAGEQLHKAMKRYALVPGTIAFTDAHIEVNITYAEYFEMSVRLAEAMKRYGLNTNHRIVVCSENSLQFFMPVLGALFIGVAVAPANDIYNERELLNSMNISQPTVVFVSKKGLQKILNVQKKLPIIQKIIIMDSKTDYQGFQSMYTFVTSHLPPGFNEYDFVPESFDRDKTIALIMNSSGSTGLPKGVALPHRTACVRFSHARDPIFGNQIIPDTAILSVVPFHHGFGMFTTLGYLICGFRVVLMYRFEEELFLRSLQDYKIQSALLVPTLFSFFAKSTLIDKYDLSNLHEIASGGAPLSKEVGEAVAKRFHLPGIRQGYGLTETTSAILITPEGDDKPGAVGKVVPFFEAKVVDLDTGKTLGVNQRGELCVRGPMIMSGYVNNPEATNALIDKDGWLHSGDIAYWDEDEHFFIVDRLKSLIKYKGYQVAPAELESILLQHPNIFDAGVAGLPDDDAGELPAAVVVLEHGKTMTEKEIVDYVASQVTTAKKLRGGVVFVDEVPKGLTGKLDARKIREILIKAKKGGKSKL
Method in brief: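 Inhibition of purified Photinus luciferase is measured by luminescence. Substrate levels (D-luciferin, ATP) sit at their KM values. Each compound is tested in a concentration series.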

[6] = qHTS assay to identify small molecule agonists of the constitutive androstane receptor (CAR) signaling pathway - cell viability counter screen (AID 1224836); note: series mostly up to about 92 µM; nearly all actives have a fitted effect of over 45% in size
Method in brief: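 Double-stable HepG2 hepatoma cells (hCAR plus CYP2B6-2.2kb) are treated for 23 h at 37 C with test compounds in 15-point concentration series. PK11195 at 0.75 uM final is co-added. Cell viability is quantified by CellTiter-Fluor.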

[7] = biological target: Nuclear receptor subfamily 1 group I member 3 (Homo sapiens) (UniProt Q14994); experiment: qHTS assay to identify small molecule antagonists of the constitutive androstane receptor (CAR) signaling pathway (AID 1224838);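 note: HepG2 cells stably expressing hCAR with CYP2B6 luciferase reporter stimulated by CITCO; nearly all actives have a fitted effect of over 40% in size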; note: potency is the fitted concentration of half-maximal effect
Sequence of Nuclear receptor subfamily 1 group I member 3 (Homo sapiens) (Q14994 whole entry, looked up): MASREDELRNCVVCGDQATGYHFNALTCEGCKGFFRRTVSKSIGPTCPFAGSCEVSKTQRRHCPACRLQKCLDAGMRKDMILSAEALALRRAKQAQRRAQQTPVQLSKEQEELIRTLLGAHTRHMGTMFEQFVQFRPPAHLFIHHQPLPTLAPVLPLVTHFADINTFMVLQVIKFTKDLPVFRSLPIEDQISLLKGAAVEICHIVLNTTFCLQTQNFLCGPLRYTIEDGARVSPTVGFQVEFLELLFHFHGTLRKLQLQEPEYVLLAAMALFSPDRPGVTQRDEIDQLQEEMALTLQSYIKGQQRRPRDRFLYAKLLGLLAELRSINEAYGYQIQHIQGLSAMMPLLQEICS
Method in brief: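 Reporter luminescence was quantified after 24 h exposure of hCAR/CYP2B6-2.2kb double-stable HepG2 cells to compounds at 15 concentrations in the presence of 50 nM CITCO final.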

[8] = biological target: Nuclear receptor subfamily 1 group I member 3 (Homo sapiens) (UniProt Q14994); experiment: qHTS assay to identify small molecule agonists of the constitutive androstane receptor (CAR) signaling pathway (AID 1224839); note: nearly all actives have a fitted effect of over 15% in size; note: potency is the fitted concentration of half-maximal effect
Method in brief: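 Readout: firefly luciferase luminescence via ONE-Glo. System: HepG2 double-stable for hCAR and CYP2B6-2.2kb. Conditions: 15-point compound titration, PK11195 at 0.75 uM final, 24 h incubation.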

[9] = qHTS assay to identify small molecule antagonists of the estrogen related receptor signaling pathway with the pleiotropic PPARgamma coactivator (PGC) from Tox21 10K library - cell viability counter screen (AID 1224840; active = well fitted cell-killing curve with a large enough effect in the repeat runs, not every such curve was filed as active; note: nearly all actives have a fitted effect of over 40% in size)
Method in brief: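 Here the PGC/ERR cells serve as a cytotoxicity control: they are exposed to compounds for 17.5 hours at 37 C, and live-cell signal is quantified using CellTiter-Fluor fluorescence.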

[10] = qHTS assay to identify small molecule agonists of the retinoic acid receptor (RAR) signaling pathway (AID 1159553); note: potency is the fitted concentration of half-maximal effect
Method in brief: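 Activation of retinol signaling was monitored via a RARE luciferase reporter in C3RL4 cells. After 6 hr compound treatment at 37 C, detection reagent was added for 30 min at room temperature before luminescence reading.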

[11] = qHTS assay to identify small molecule antagonists of the constitutive androstane receptor (CAR) signaling pathway - cell viability counter screen (AID 1224837); note: series mostly up to about 92 µM; nearly all actives have a fitted effect of over 45% in size
Method in brief: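 Using CellTiter-Fluor, viability is scored in HepG2 cells stably carrying hCAR and a 2.2kb CYP2B6 reporter after 23 hr compound exposure across 15 concentrations, with CITCO present at 50 nM.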

[12] = qHTS assay to identify small molecule antagonists of the estrogen related receptor signaling pathway with the pleiotropic PPARgamma coactivator (PGC) from Tox21 10K library (AID 1224841; call rule not given here; note: actives are mostly falling curves and most rising ones were filed inactive; nearly all actives have a fitted effect of over 50% in size; note: potency is the fitted concentration of half-maximal effect)
Method in brief: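 Each well held 2,000 PGC/ERR cells, pre-incubated six hours (37 C, 5% CO2). Test substances in DMSO were added by pin tool and left for 18 h at 37 C before luciferase detection by One-Glo.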

[13] = qHTS assay to identify small molecule agonists of the estrogen related receptor signaling pathway with the pleiotropic PPARgamma coactivator (PGC) from Tox21 10K library (AID 1224842); note: nearly all actives have a fitted effect of over 15% in size; note: potency is the fitted concentration of half-maximal effect
Method in brief: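 Luminescence from One-Glo (30 min, room temperature) measured after PGC/ERR cells had 18 h at 37 C with pinned compound (23 nL in DMSO). Cells had been seeded at 2,000 per well and pre-incubated 6 h.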

[14] = qHTS assay to identify small molecule antagonists of the retinoic acid receptor (RAR) signaling pathway (AID 1159552; note: nearly all actives have a fitted effect of over 50% in size)
Method in brief: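 Antagonism of retinol-induced RARE reporter activity was measured in C3RL4 cells. Exposure to compounds and 1 uM final retinol lasted 6 hr at 37 C, with luminescence as endpoint.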

[15] = qHTS assay to identify small molecule antagonists of the estrogen related receptor (ERR) signaling pathway - cell viability counter screen (AID 1224818);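 note: series mostly up to about 46 µM; viability measured after 17.5 h of compound exposure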
Method in brief: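 In the same ERR cell assay, compound-treated wells (17.5 h, 37 C) were multiplexed with a fluorogenic viability reagent, CellTiter-Fluor, read after 30 min to flag cytotoxic substances.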

[16] = qHTS assay to identify small molecule antagonists of the estrogen related receptor signaling pathway with the pleiotropic PPARgamma coactivator (PGC) cell viability counter screen (AID 1224822; note: series mostly up to about 46 µM)
Method in brief: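 Compounds in DMSO, with positive and negative controls, were applied to PGC/ERR cells (2,000/well) and left 17.5 h at 37 C before CellTiter-Fluor detection.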

[17] = qHTS assay to identify small molecule antagonists of the estrogen related receptor (ERR) signaling pathway (AID 1224819;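 note: luminescence from an ERR-driven luciferase reporter measured with One-Glo reagent; series mostly up to about 46 µM; nearly all actives have a fitted effect of over 50% in size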)
Method in brief: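 qHTS in ERR cells, 2,000/well, 1536 format. Cpd (DMSO) added after 6 h settle, 18 h 37 C. One-Glo luminescence, 30 min RT.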

[18] = qHTS assay to identify small molecule agonists of the estrogen related receptor (ERR) signaling pathway (AID 1224820)
Method in brief: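 Cells: ERR line from NTP, 2,000/well. Pre-incubation 6 h, 37 C/5% CO2. Compound (DMSO) pin transfer, 18 h 37 C. One-Glo, 30 min RT, luminescence.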

[19] = tested on: estrogen-related receptor alpha (ERRalpha) with PGC-1alpha coactivator, human; experiment: qHTS assay to identify small molecule antagonists of the estrogen related receptor signaling pathway with the pleiotropic PPARgamma coactivator (PGC) (AID 1224821; calls by dose curve)
Method in brief: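 Luminescent read-out (One-Glo, 30 min at room temperature) following 18 h treatment of PGC/ERR cells at 37 C with compounds delivered in DMSO. Cells had settled 6 h at 37 C/5% CO2 before dosing.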

[20] = qHTS assay to identify small molecule agonists of the estrogen related receptor signaling pathway with the pleiotropic PPARgamma coactivator (PGC) (AID 1224823)
Method in brief: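 Steps: plate PGC/ERR cells at 2,000 cells/well; incubate 6 h, 37 C/5% CO2; pin-transfer compounds (DMSO); incubate 18 h, 37 C; add One-Glo; 30 min RT; read luminescence.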

Measured: Potency

Cc1ccccc1N
inactive: [1] | [2] | [3] | [4] | [5] | [6] | [7] | [8] | [9]

Cc1cccc(N)c1
not listed: [14] | [15] | [16] | [17] | [18] | [19] | [20]
inactive: all other assays above

Nc1cc(Cl)cc(Cl)c1
not listed: [12] | [13] | [15] | [16] | [17] | [18] | [19] | [20]
inactive: all other assays above

Cc1ccc(O)c(C)c1
inactive: [1] | [2] | [3] | [14] | [10] | [4] | [5] | [6] | [9] | [12] | [13]

CN(C)C(=O)C(c1ccccc1)c1ccccc1
inactive: [1] | [2] | [3] | [14] | [10] | [4] | [5] | [6] | [7] | [9]
active: [8] 26.9 µM and 12.2 µM

CN1C(=O)CCS(=O)(=O)C1c1ccc(Cl)cc1 (stereo not given)
inactive: [1] | [2] | [3] | [14] | [10] | [15] | [16] | [4] | [5] | [6] | [9]

CNCC(O)c1ccc(O)cc1 (stereo not given)
inactive: all assays above

COC(=O)Nc1cccc(OC(=O)Nc2cccc(C)c2)c1
active: [10] 8.63 µM and 19.3 µM | [5] 6.33 µM and 12.6 µM | [8] 30.6 µM and 4.86 µM | [13] 13.7 µM
not listed: [15] | [16] | [17] | [18] | [19] | [20]
inactive: all other assays above

Nc1nc(N)nc(NC2CC2)n1
inactive: [1] | [2] | [14] | [10] | [4] | [5] | [6] | [11] | [9] | [12] | [13]

O=C(O)c1cc(Oc2ccc(C(F)(F)F)cc2Cl)ccc1[N+](=O)[O-]
inactive and 68.9 µM (active): [12]
inactive: [1] | [2] | [14] | [10] | [4] | [5] | [6] | [9] | [13]

COc1nc(NC(C)C)nc(NC(C)C)n1
not listed: [3] | [15] | [16] | [17] | [18] | [19] | [20]
inactive: all other assays above

FC(F)(F)c1ccc(Cl)cc1
inactive: [1] | [3] | [14] | [10] | [4] | [5] | [6] | [7] | [8] | [9]

CC(C)(C)C(=O)CCl
inactive: [1] | [2] | [4] | [5] | [6] | [9] | [12] | [13]

Cc1cc(Cl)ccc1OC(C)C(=O)O (stereo not given)
inactive: [1] | [2] | [14] | [10] | [4] | [5] | [6] | [11] | [8] | [9]

CNC(=O)O/N=C/C(C)(C)S(C)=O (stereo not given)
inactive: [1] | [3] | [14] | [10] | [4] | [5] | [6] | [11] | [7] | [8] | [9]

OCCCCO
inactive: [1] | [2] | [14] | [10] | [4] | [6] | [7] | [8] | [9] | [12] | [13]

Cc1cc(O)ccc1Cl
inactive and 12.3 µM (active): [1]
inactive: [2] | [14] | [10] | [4] | [5] | [6] | [11] | [9] | [12] | [13]

CCSC(=O)N1CCCCCC1
26.5 µM (active) and inactive: [7]
not listed: [3] | [11] | [15] | [16] | [17] | [18] | [19] | [20]
inactive: all other assays above

N#Cc1ccccn1
inactive: [1] | [3] | [14] | [10] | [4] | [5] | [6] | [11] | [7] | [8] | [9]

CCOP(=S)(OCC)Oc1ccc([N+](=O)[O-])cc1
inactive: [1] | [2] | [14] | [10] | [4] | [5] | [6] | [7] | [9]

Clc1cnc(Oc2ccc(Oc3ncc(Cl)cc3Cl)cc2)c(Cl)c1
not listed: [2] | [11] | [12] | [13] | [17] | [18] | [19] | [20]
inactive: all other assays above
